The source of these data is PubChem BioAssay (NCATS).

Values without a mark were called inactive. Inconclusive results are not listed. Active and inactive are the calls of the source. Unless noted, calls come from the whole dose curve; as a rule, active = well fitted curve in either direction with a large enough effect (not every such curve was filed as active); inconclusive = small, poorly fitted or top-dose-only effect, or another doubt; inactive = flat fitted curve, though single readings scatter.

In test [1] the target is Lysosomal acid glucosylceramidase (Homo sapiens) (UniProt P04062). Kind of test: Glucocerebrosidase-p2 (AID 348; in the data active = potency below about 10 µM; note: potency is the fitted concentration of half-maximal effect). To be noted: purified GBA, blue fluorogenic substrate, 40 min. The method in brief: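 Compounds titrated from 0.6 nM upwards against 0.2 nM enzyme in pH 5.9 citric acid/KH2PO4, taurocholate, tween-20; blue fluorogenic substrate 80 uM, 40 min room temperature, stopped and read Ex 365/Em 440 for AC50.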

The nature of test [2]: AP1 Signaling Pathway (AID 357).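 Note: ME-180 reporter cells stimulated with EGF at its EC50 level; % is set by controls: 0 for no effect and ±100 for the full control effect.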 To be noted: ME-180 AP-1-bla reporter, EGF-induced, beta-lactamase ratio, 5 h; at 7.69 µM (top of the series) unless noted. In outline:
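Read-out was the 460nm/530nm emission ratio (excitation 405nm) after CCF4 loading for 2.5 hours at room temperature. Cells carried an AP-1-driven beta-lactamase reporter, were stimulated with EC50 EGF plus compound for 5 hours, and AC50 values came from titrations.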

Test [3] in a line: Stat Signaling Pathway (AID 446).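 Note: ME-180 cervical cancer cells given 40 pM IL-6 alongside compound; SIE-controlled beta-lactamase reporter measured as 460/530 nm FRET emission ratio; % is set by controls: 0 for no effect and ±100 for the full control effect.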 To be noted: ME-180 SIE beta-lactamase reporter, IL-6 stimulated, 5 h; at 7.69 µM (top of the series) unless noted. In outline:
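IL-6/STAT signaling read in ME-180 cells via an SIE beta-lactamase reporter. Stimulus was 40 pM IL-6 (its AC50) for 5 hrs, so both activation and inhibition register.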

For test [4], the target named is Glucocorticoid receptor (Homo sapiens) (UniProt P04150). As to the kind of experiment: GR-GFP Redistribution (AID 450;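 active = compounds whose dose series gives a full or clear partial fitted curve of increased nuclear translocation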; note: potency is the fitted concentration of half-maximal effect). The following applies: U2OS GR-GFP nuclear translocation, laser cytometry, 2 h.
For test [5] the target is unchanged. As to the kind of experiment: GR-EFC Redistribution (AID 451; calls by dose curve; note: potency is the fitted concentration of half-maximal effect). To be noted: CHO-K1 GR-EFC translocation, beta-gal luminescence, 2 h. In outline:
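Translocation of GR-ED fusion to nuclear EA restores b-gal, read by luminescence after 1 h room-temperature detection. Engineered CHO-K1 biosensor cells, 1,000/well, exposed 2 h at 37 C to titrations up to 46 uM final.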

Test [6] deals with Mitogen-activated protein kinase 10 (Mus musculus) (UniProt Q61831). Kind of test: JNK3 AlphaScreen Assay (AID 530).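 Note: kinase came from lysate of stimulated human HepG2 cells; signal reports phosphorylation of biotinylated GST-cJun 1-79 at Ser73 with 10 µM ATP; % is set by controls: 0 for no effect and ±100 for the full control effect.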 To be noted: JNK3 lysate, c-Jun phosphorylation; series mostly up to 11.4 µM. In outline: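 Compound titrations were preincubated 15 minutes at room temperature with substrate, antibody and pre-activated JNK3-containing HepG2 lysate. Reactions were started with 10 uM ATP and stopped with EDTA-containing bead buffer for AlphaScreen detection.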

In test [7] the target is 3',5'-cyclic-AMP phosphodiesterase 4B (Homo sapiens) (UniProt Q07343). As to the kind of experiment: qHTS Assay for Inhibitors of PDE-IV (AID 607; active = well fitted activation curve with a large enough effect in the main read-out, with a control signal flat, not every such curve was filed as active; note: % of control where 0% means no effect). The following applies: HEK293 ACTOne CNG channel cells, membrane potential fluorescence; series mostly up to 22.9 µM. The method in brief:
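Live HEK293 cells with a modified cyclic nucleotide-gated (CNG) channel report intracellular cAMP via membrane-potential dye fluorescence (ex 535/em 590 nm). Endogenous PDE-IV was targeted. Compounds were tested at up to 22.9 uM final; RO 20-1724 100 uM served as control.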

Test [8] in a line: qHTS Assay for Identification of Small Molecule Agonists for Hypoxia Response Element Signaling Pathway (AID 914; active = well fitted activation curve with a large enough effect in the signal ratio, with a control signal flat, not every such curve was filed as active; the % refers to the signal ratio; note: % of control where 0% means no effect). To be noted: ME-180 (cervical carcinoma) HRE-bla reporter, beta-lactamase ratio, CoCl2, 17 h; activation: active compounds read high. The method in brief: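 qHTS titration; ME-180 HRE-bla cells; EC50 CoCl2 co-treatment, 17 h at 37 degrees Celsius; CCF4 dye, ex 405nm, em 460nm and 530nm; %Activity from ratio; AC50.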
For orientation: Quantitative high-throughput screening tests each substance at several concentrations.

The target in test [9] is Cytochrome P450 2D6 (Homo sapiens) (UniProt P10635). Kind of test: qHTS Assay for Inhibitors and Substrates of Cytochrome P450 2D6 (AID 891; active = well fitted curve in the direction sought with a large enough effect; an effect the other way counts as inactive or inconclusive; note: potency is the fitted concentration of half-maximal effect; nearly all actives have a fitted effect of over 60% in size). The following applies: recombinant CYP2D6, luciferin-ME EGE luminescence; series mostly up to 11.4 µM. In outline: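 Human CYP2D6 (5 nM) with 30 uM Luciferin-ME EGE (at Km) in 100 mM KPO4, compound preincubated 10 min, then NADPH regeneration system for 60 min at room temperature. Luciferin read by luminescence; normalized to 1.43 uM quinidine.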

The target of test [10] is Cytochrome P450 3A4 (Homo sapiens) (UniProt P08684). As to the kind of experiment: qHTS Assay for Activators of Cytochrome P450 3A4 (AID 885; active = well fitted curve in the direction sought with a large enough effect; an effect the other way counts as inactive or inconclusive; note: nearly all actives have a fitted effect of over 65% in size). To be noted: recombinant CYP3A4, Luciferin-PPXE luminescence, 60 min; series mostly up to 11.4 µM. The method in brief: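 Quantitative HTS format: compounds preincubated with 20nM human CYP3A4 and Luciferin-PPXE substrate at KM, reaction started by NADPH regeneration, stopped after 60 min, luciferase luminescence read 20 min later.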

The target of test [11] is Cytochrome P450 2C19 (Homo sapiens) (UniProt P33261). As to the kind of experiment: qHTS Assay for Inhibitors and Substrates of Cytochrome P450 2C19 (AID 899; active = well fitted curve in the direction sought with a large enough effect; an effect the other way counts as inactive or inconclusive; note: % is set by controls: 0 for no effect and ±100 for the full control effect; nearly all actives have a fitted effect of over 60% in size). To be noted: recombinant CYP2C19, luciferin-H EGE luminescence; series mostly up to 11.4 µM. The method in brief: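 5nM enzyme + 10uM Luciferin-H EGE (=KM), 50mM KPO4; cpd pin-transferred, 10 min 37C; NADPH regen, 60 min 37C; stopped w/ luciferin detection reagent, 20 min; luminescence. Normalized to 57uM ketoconazole (AC100).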
Chain of Cytochrome P450 2C19 (Homo sapiens) (P33261 whole entry, looked up): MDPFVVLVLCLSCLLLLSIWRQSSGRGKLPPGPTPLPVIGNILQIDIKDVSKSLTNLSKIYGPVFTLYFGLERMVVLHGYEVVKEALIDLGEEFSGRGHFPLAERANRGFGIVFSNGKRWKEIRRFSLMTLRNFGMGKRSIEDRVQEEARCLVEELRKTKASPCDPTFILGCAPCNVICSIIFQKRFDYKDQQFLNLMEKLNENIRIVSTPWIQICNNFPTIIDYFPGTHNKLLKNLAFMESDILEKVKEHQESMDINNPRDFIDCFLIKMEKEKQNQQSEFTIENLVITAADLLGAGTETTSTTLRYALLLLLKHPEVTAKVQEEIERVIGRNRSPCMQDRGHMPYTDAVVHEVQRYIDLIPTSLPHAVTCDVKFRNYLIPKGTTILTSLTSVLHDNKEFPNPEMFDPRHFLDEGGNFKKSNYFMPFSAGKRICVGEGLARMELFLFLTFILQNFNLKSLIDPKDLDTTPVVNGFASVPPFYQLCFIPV

Chain of 3',5'-cyclic-AMP phosphodiesterase 4B (Homo sapiens) (Q07343 whole entry, looked up): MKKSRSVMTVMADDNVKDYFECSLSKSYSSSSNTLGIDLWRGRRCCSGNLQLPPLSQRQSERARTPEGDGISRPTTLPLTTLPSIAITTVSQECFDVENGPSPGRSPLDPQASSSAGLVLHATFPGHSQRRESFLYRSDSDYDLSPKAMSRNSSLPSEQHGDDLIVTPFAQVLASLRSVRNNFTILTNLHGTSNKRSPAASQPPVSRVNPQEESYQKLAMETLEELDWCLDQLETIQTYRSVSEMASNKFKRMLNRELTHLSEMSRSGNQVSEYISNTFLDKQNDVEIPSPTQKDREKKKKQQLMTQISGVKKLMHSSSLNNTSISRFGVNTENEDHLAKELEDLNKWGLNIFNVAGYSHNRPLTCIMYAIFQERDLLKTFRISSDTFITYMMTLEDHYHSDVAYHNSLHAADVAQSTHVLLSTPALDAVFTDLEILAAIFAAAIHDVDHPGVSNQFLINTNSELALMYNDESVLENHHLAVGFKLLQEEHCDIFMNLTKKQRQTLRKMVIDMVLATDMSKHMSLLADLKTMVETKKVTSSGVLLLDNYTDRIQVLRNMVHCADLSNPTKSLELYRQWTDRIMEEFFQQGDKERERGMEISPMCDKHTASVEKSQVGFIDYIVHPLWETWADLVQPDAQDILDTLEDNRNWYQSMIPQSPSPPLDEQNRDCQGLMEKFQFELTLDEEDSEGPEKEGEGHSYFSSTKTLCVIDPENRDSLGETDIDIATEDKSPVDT
Chain of Lysosomal acid glucosylceramidase (Homo sapiens) (P04062 whole entry, looked up): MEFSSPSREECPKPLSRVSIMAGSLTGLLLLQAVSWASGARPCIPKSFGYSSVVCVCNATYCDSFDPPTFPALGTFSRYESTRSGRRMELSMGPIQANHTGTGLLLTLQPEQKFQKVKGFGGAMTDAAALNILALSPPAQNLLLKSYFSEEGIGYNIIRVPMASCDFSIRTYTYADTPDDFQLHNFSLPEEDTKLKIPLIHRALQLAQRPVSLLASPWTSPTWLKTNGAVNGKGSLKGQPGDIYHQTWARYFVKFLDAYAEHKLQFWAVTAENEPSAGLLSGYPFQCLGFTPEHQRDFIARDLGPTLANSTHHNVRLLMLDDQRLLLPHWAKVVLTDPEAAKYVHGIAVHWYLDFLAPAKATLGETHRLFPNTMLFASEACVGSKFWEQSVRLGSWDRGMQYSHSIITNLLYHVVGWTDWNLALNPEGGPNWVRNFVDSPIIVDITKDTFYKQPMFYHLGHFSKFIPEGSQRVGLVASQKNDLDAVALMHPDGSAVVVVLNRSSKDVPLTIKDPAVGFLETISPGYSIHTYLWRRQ
Chain of Glucocorticoid receptor (Homo sapiens) (P04150 whole entry, looked up): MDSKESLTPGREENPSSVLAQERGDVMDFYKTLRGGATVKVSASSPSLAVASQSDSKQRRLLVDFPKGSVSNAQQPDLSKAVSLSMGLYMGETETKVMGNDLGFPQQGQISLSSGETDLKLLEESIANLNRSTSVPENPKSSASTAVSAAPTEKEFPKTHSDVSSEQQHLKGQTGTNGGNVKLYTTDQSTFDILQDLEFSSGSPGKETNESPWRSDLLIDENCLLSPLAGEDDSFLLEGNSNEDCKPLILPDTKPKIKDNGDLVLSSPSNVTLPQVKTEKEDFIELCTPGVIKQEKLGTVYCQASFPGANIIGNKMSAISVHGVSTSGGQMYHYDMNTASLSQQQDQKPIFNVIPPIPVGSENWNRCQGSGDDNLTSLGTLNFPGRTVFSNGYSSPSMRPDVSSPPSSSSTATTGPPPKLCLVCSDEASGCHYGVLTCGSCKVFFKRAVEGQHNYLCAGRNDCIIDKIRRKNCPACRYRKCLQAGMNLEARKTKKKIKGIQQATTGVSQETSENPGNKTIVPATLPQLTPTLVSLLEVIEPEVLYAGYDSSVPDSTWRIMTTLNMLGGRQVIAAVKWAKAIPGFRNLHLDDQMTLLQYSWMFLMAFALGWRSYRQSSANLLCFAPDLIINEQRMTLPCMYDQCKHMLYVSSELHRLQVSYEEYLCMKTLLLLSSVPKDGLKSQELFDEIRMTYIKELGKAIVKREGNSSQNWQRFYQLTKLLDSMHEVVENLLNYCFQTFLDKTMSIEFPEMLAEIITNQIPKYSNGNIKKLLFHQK
Chain of Cytochrome P450 2D6 (Homo sapiens) (P10635 whole entry, looked up): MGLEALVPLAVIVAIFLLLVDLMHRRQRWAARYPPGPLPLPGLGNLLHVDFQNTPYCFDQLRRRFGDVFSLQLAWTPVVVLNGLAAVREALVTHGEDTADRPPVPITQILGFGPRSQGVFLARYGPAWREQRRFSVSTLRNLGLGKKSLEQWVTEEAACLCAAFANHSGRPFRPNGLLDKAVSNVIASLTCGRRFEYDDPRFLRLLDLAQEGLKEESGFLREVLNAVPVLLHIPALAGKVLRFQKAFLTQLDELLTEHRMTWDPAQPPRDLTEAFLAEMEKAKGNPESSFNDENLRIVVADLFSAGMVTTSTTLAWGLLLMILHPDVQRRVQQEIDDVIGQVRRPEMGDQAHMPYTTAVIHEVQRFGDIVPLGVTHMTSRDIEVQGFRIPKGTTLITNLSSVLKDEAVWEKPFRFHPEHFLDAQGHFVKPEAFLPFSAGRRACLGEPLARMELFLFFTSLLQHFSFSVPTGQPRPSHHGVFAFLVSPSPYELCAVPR
Chain of Cytochrome P450 3A4 (Homo sapiens) (P08684 whole entry, looked up): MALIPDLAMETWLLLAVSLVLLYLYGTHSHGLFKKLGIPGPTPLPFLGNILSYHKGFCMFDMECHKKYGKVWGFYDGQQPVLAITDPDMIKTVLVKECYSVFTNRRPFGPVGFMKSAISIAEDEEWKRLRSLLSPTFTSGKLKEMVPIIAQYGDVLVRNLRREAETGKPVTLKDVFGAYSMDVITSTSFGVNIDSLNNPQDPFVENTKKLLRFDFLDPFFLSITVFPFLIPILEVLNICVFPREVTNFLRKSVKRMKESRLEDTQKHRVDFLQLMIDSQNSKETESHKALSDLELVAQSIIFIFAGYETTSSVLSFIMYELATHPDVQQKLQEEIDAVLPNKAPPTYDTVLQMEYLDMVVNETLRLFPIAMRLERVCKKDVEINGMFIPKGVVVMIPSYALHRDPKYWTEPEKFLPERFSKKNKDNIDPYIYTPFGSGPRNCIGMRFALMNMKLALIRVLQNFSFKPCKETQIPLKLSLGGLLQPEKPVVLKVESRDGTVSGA

As for `C=C(CC(=O)O)C(=O)O` (tested in a mixture with another compound), the results for the Potency in test [1], in [4] and in test [5] were more than 11.4 µM, more than 46 µM and more than 9.22 µM, respectively. Further, in test [2], the activity change, negative = inhibition is 6.49%. Further, the activity, negative = inhibition in [3] is -4.69%. Moreover, the Potency result in [6] and in test [7] was “inactive” in each case.

Turning to `CN(C)C(=O)C1CCN(Cc2c[nH]c3ccccc23)CC1`, the Potency was more than 11.4 µM in test [1], more than 46 µM in [4] and more than 9.22 µM in test [5]. Further, the activity change, negative = inhibition in test [2] is -1.75%. Moreover, the activity, negative = inhibition in [3] is -4.74%. The Potency entry in [6] and in [7] was “inactive” each time.

For `CC(C)(C)c1ccc(O)c(CN(Cc2cc(C(C)(C)C)ccc2O)c2ccccc2)c1`, the Potency in test [1] is more than 11.4 µM; in [4] it was more than 46 µM; in test [5], more than 9.22 µM. For the same compound, the activity change, negative = inhibition in test [2] was 4.11%. For the same compound, the activity, negative = inhibition in [3] was 2.48%. For the same compound, the Potency result in [6] and in test [7] was “inactive” each time. In addition, the activation in test [8] is 12.3%.

For `C[N@@+]1(Cc2ccc(Cl)c(Cl)c2)CCC[C@@H]1c1ccc[n+](Cc2ccc(Cl)c(Cl)c2)c1`, the Potency in [1] is more than 11.4 µM; in [4], more than 46 µM; in [5], more than 9.22 µM; in test [9], 3.16 µM (active). For the same compound, in [2], the activity change, negative = inhibition was -3.2%. In addition, the activity, negative = inhibition in test [3] is -0.293%. The Potency entry in [6] and in [7] was “inactive” each time.

`CN(C)CC[C@@H](C(=O)C(C)(C)C)c1ccccn1`: the Potency in test [1] is more than 11.4 µM; in [4] it was more than 46 µM; in test [5], more than 9.22 µM. Further, the activity change, negative = inhibition in [2] was 2.04%. The activity, negative = inhibition in test [3] was 1.4%. Moreover, the Potency result in test [6] and in test [7] was “inactive” in each case.

As to `c1ccc2c[n+](CCCC[n+]3ccc4ccccc4c3)ccc2c1`, the Potency in [1] is more than 11.4 µM; in [4], more than 46 µM; in [5], more than 9.22 µM. Moreover, the activity change, negative = inhibition in [2] was 9.12%. The activity, negative = inhibition in test [3] was -5.69%. Further, the Potency entry in test [6] and in test [7] was “inactive” throughout.

With `O[C@@H](c1cc(-c2ccccc2)nc2c1ccc1ccccc12)[C@@H]1CCCCN1`, the Potency in [1] is more than 11.4 µM; in test [4], more than 46 µM; in [5], more than 9.22 µM. Besides, the activity change, negative = inhibition in test [2] is -3.12%. Besides, the activity, negative = inhibition in test [3] is 9.42%. Further, the Potency entry in test [6] was “inactive”.

Turning to `O=C1c2ccccc2C(=O)c2c(NC(=O)c3ccc4c5c(ncnc35)-c3ccccc3C4=O)cccc21`, the Potency in [1] is more than 11.4 µM; in test [4], more than 46 µM; in [5], more than 9.22 µM. The activity change, negative = inhibition in [2] is 5.12%. The activity, negative = inhibition in test [3] was 0.00925%. Further, the Potency result in [6] and in [7] was “inactive” each time.

`Nc1ncnc2nc(-c3ccc(C[P+](c4ccccc4)(c4ccccc4)c4ccccc4)cc3)[nH]c12`: the Potency was more than 11.4 µM in test [1], more than 46 µM in test [4] and more than 9.22 µM in test [5]. For the same compound, in [2], the activity change, negative = inhibition is 3.32%. Moreover, the activity, negative = inhibition in [3] is 1.06%. The Potency result in [6] and in test [7] was “inactive” each time.

Take `CNc1ncnc(Sc2nc(N)nc3nc[nH]c23)c1[N+](=O)[O-]`: the Potency in test [1] is more than 11.4 µM; in test [4] it was more than 46 µM; in test [5] it was more than 9.22 µM. Also, in [2], the activity change, negative = inhibition was -9.31%. Besides, the activity, negative = inhibition in test [3] is 21.1%. In addition, the Potency entry in test [6] and in test [7] was “inactive” each time.

Consider `Cc1cccc(C(=O)O)c1C[C@H]1NCC[C@H]2c3ccccc3N[C@@H]12`, for which the results for the Potency in [1], in test [4] and in test [5] were more than 11.4 µM, more than 46 µM and more than 9.22 µM, respectively. In test [2], the activity change, negative = inhibition is 29.4%. Also, the activity, negative = inhibition in [3] is 4.38%. In addition, the Potency entry in [6] and in test [7] was “inactive” each time.

With `Cn1cnc([N+](=O)[O-])c1Sc1nnc(-c2cccnc2)n1C`, the values for the Potency in test [1], in [4] and in test [5] were more than 11.4 µM, more than 46 µM and more than 9.22 µM, respectively. For the same compound, the activity change, negative = inhibition in [2] is 19.7%. Moreover, in [3], the activity, negative = inhibition is 4.54%. The Potency result in test [6] and in [7] was “inactive” in each case.

Take `C[C@H](CCC(=O)O)[C@H]1CC[C@@H]2[C@H]3CC[C@H]4C[C@H](O)CC[C@@]4(C)[C@@H]3CC[C@@]21C`: the Potency is more than 11.4 µM in test [1], more than 46 µM in test [4] and more than 9.22 µM in test [5]. Further, the activity change, negative = inhibition in test [2] was 17.2%. In addition, in test [3], the activity, negative = inhibition is -10%. For the same compound, the Potency result in test [6] and in test [7] was “inactive” throughout.

Turning to `NS(=O)(=O)c1ccc(N=Nc2ncccc2O)cc1`, the values for the Potency in [1], in test [4] and in test [5] were more than 11.4 µM, more than 46 µM and more than 9.22 µM, respectively. Further, the activity change, negative = inhibition in [2] was 7.11%. The activity, negative = inhibition in test [3] was 5.47%. Also, the Potency result in [6], in test [7] and in test [10] was “inactive” throughout.

With `Clc1ccc(/C=C\c2nc(Cl)c(-c3ccc(Cl)cc3)c(Cl)n2)cc1`, the Potency is more than 11.4 µM in test [1], more than 46 µM in test [4] and more than 9.22 µM in test [5]. Further, the activity change, negative = inhibition in test [2] is -5.65%. For the same compound, the activity, negative = inhibition in test [3] is -0.809%. Moreover, the Potency entry in [6] and in test [7] was “inactive” each time.

As for `CN(C)CCC[C@@H]1c2ccccc2Oc2ccc(C(F)(F)F)cc21`, the Potency in test [1] was more than 11.4 µM; in [4], more than 46 µM; in [5] it was more than 9.22 µM. Also, in test [2], the activity change, negative = inhibition is 21.1%. For the same compound, the activity, negative = inhibition in [3] is 4.88%. Further, the Potency entry in test [6] and in test [7] was “inactive” each time.

As for `O=C1c2ccccc2-c2ccc(N(Cc3ccc(Br)cc3)Cc3ccc(Br)cc3)cc21`, the Potency was more than 11.4 µM in [1], more than 46 µM in test [4] and more than 9.22 µM in test [5]. Also, in [2], the activity change, negative = inhibition was -16.3%. The activity, negative = inhibition in test [3] is 4.89%. For the same compound, the Potency entry in test [7] was “inactive”.

`O=C(O)CC[P+](c1ccccc1)(c1ccccc1)c1ccccc1`: the Potency in [1] was more than 11.4 µM; in test [4] it was more than 46 µM; in [5] it was more than 9.22 µM. Further, in [2], the activity change, negative = inhibition is 2.51%. In addition, the activity, negative = inhibition in test [3] was 4.75%. Besides, the Potency entry in test [6] and in test [11] was “inactive” in each case.
